Data from PubChem BioAssay (NCATS).
Values joined by “and” are separate entries in the source; they are usually repeats but may differ in a detail not shown here. Equal values may be shown once. Results filed as inconclusive are left out. Entries that show only a call come without a potency. Unmarked numbers belong to inactive results. Active and inactive are the calls of the source. Calls come from the whole dose curve; as a rule, active = well fitted inhibition curve with a large enough effect; inconclusive = small, poorly fitted or top-dose-only effect; inactive = flat fitted curve, though single readings scatter.

Assays:
KB-3-1 = assay: Cytotoxic Profiling of Annotated Libraries Using Quantitative High-Throughput Screening (AID 1296008); settings: Five cell lines viability, CellTiter-Glo ATP luminescence, 48-72 h; max response: stronger effect = lower value
How it was run: (§1)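 Cytotoxicity was measured as CellTiter-Glo ATP luminescence, read after 10 min at room temperature. Compound treatment of the cells lasted 48 or 72 hr at 37 degrees Celsius in a qHTS format.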

MKL-1 = assay: qHTS assay to identify novel small-molecules to repurpose for Merkel cell carcinoma treatment (AID 1296009); settings: MCC and control cell lines, CellTiter-Glo viability, 72 h; series mostly up to 46 µM
How it was run: (§2)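 Cell viability, measured as CellTiter-Glo luminescence, was normalized between DMSO and no-cell wells. The cells had been exposed to 8- or 11-point compound dilutions for 72 hr at 37 degree celsius.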

MKL-2 = assay: as above; settings: MCC and control cell lines, CellTiter-Glo viability, 72 h; series mostly up to 46 µM
How it was run: as §2

NIH3T3 [1] = assay: Cytotoxic Profiling of Annotated Libraries Using Quantitative High-Throughput Screening (AID 1296008); settings: Five cell lines viability, CellTiter-Glo ATP luminescence, 48-72 h; max response: stronger effect = lower value
How it was run: as §1

HACAT = assay: qHTS assay to identify novel small-molecules to repurpose for Merkel cell carcinoma treatment (AID 1296009); settings: MCC and control cell lines, CellTiter-Glo viability, 72 h; at 44.8 µM (top of the series) unless noted
How it was run: as §2

MCC-13 = assay: as above; settings: MCC and control cell lines, CellTiter-Glo viability, 72 h; series mostly up to 46 µM
How it was run: as §2

MCC-26 = assay: as above; settings: MCC and control cell lines, CellTiter-Glo viability, 72 h; series mostly up to 46 µM
How it was run: as §2

HEK293T = assay: as above; settings: MCC and control cell lines, CellTiter-Glo viability, 72 h; at 44.8 µM (top of the series)
How it was run: as §2

CRL-7250 = normal cell line; assay: as above; settings: MCC and control cell lines, CellTiter-Glo viability, 72 h; at 44.8 µM (top of the series) unless noted
How it was run: as §2

NIH3T3 [2] = assay: as above; settings: MCC and control cell lines, CellTiter-Glo viability, 72 h; at 44.8 µM (top of the series) unless noted
How it was run: as §2
Note: nearly all actives have a fitted effect of over 60% in size.
Potency is the fitted concentration of half-maximal effect.

CC[n+]1c(-c2ccccc2)c2cc(N)ccc2c2ccc(N)cc21
Potency (KB-3-1): 8.2 µM (active) and 23.1 µM (active) | Potency (MKL-1): 668 nM (active) | Potency (MKL-2): 944 nM (active)

O=C(CCl)c1ccc(Cl)cc1Cl
max response (NIH3T3 [1]): -36.1% | outcome (HACAT): inactive | Potency (MCC-13): inactive | Potency (MCC-26): inactive

Clc1ccc(CO/N=C(\Cn2ccnc2)c2ccc(Cl)cc2Cl)c(Cl)c1
max response (KB-3-1): 0.479% | Potency (MCC-26): inactive

CCO[C@H]1O[C@@H]2OC3(C)CC[C@H]4[C@H](C)CC[C@@H]([C@H]1C)[C@@]24OO3
max response (NIH3T3 [1]): 0.769% | Potency (MCC-13): inactive | Potency (MCC-26): inactive | Potency (MKL-1): inactive

CN1C(=O)[C@@H](NC(=O)c2cc3ccccc3[nH]2)N=C(c2ccccc2)c2ccccc21
max response (KB-3-1): 1.71% | Potency (MCC-13): inactive | Potency (MKL-1): inactive | Potency (MKL-2): inactive

CCC(=O)C(CCN(C)C)(c1ccccc1)c1ccccc1
max response (NIH3T3 [1]): 2.72% | Potency (MCC-13): inactive | Potency (MCC-26): inactive | Potency (MKL-1): inactive

Nc1ccc(Cl)cc1C(=O)c1ccccc1F
max response (NIH3T3 [1]): 0.255% | Potency (MCC-13): inactive | Potency (MCC-26): inactive | Potency (MKL-1): inactive | Potency (MKL-2): inactive

Nc1ccccc1C(=O)OCC(O)CO (centres undefined)
max response (NIH3T3 [1]): -1.39% | outcome (HEK293T): inactive | Potency (MCC-13): inactive | Potency (MCC-26): inactive | Potency (MKL-1): inactive | Potency (MKL-2): inactive

O=C(CBr)Nc1ccc(Cl)cc1C(=O)c1ccccc1F
outcome (NIH3T3 [1]): inactive | outcome (CRL-7250): inactive | Potency (MCC-13): inactive | Potency (MCC-26): inactive | Potency (MKL-1): inactive | Potency (MKL-2): inactive | outcome (NIH3T3 [2]): inactive

C#C[C@]1(O)CC[C@H]2[C@@H]3CCC4=CC(=O)CCC4=C3C=C[C@@]21CC
max response (NIH3T3 [1]): -4.44% | outcome (HACAT): inactive | Potency (MCC-13): inactive | Potency (MCC-26): inactive | Potency (MKL-1): inactive

Sc1ccccc1Cl
max response (NIH3T3 [1]): 2.05% | Potency (MCC-13): inactive | Potency (MCC-26): inactive | Potency (MKL-1): inactive | Potency (MKL-2): inactive

O=c1[nH]c2cc(Cl)ccc2n1C1CCNCC1
outcome (NIH3T3 [1]): inactive | outcome (CRL-7250): inactive | outcome (HACAT): inactive | Potency (MCC-13): inactive | Potency (MCC-26): inactive | Potency (MKL-1): inactive | Potency (MKL-2): inactive | outcome (NIH3T3 [2]): inactive

ClCCCN1CCN(c2cccc(Cl)c2)CC1
outcome (NIH3T3 [1]): inactive | outcome (CRL-7250): inactive | outcome (HACAT): inactive | outcome (HEK293T): inactive | Potency (MCC-13): inactive | Potency (MCC-26): inactive | Potency (MKL-1): inactive | Potency (MKL-2): inactive | outcome (NIH3T3 [2]): inactive

COP(=O)(OC)OC=C(Cl)Cl
outcome (NIH3T3 [1]): inactive | outcome (CRL-7250): inactive | Potency (MCC-13): inactive | Potency (MCC-26): inactive | Potency (MKL-1): inactive | Potency (MKL-2): inactive | outcome (NIH3T3 [2]): inactive

CC1COC2(c3ccccc3Cl)c3cc(Cl)ccc3NC(=O)CN12 (centres undefined)
max response (NIH3T3 [1]): 2.64% | outcome (HACAT): inactive | Potency (MCC-13): inactive | Potency (MCC-26): inactive | Potency (MKL-1): inactive

CCN1CCCC1CNC(=O)C(O)(c1ccccc1)c1ccccc1 (centres undefined)
outcome (NIH3T3 [1]): inactive | outcome (HEK293T): inactive | Potency (MCC-13): inactive | Potency (MCC-26): inactive | Potency (MKL-1): inactive | Potency (MKL-2): inactive | outcome (NIH3T3 [2]): inactive

Clc1ccc(CSC(Cn2ccnc2)c2ccc(Cl)cc2Cl)cc1 (centres undefined)
max response (KB-3-1): -15.3% | Potency (MKL-2): 13300 nM (active)

ClCc1cccc(Cl)c1
max response (NIH3T3 [1]): 0.768% | Potency (MCC-13): inactive | Potency (MCC-26): inactive | Potency (MKL-1): inactive | Potency (MKL-2): inactive

CC1Sc2c(C(=O)O)c(=O)c3cc(F)c(N4CCNCC4)cc3n21 (centres undefined)
outcome (NIH3T3 [1]): inactive | Potency (MCC-13): inactive | Potency (MCC-26): inactive | Potency (MKL-1): inactive | Potency (MKL-2): inactive | outcome (NIH3T3 [2]): inactive

CN(C)CCOc1ccccc1Cc1ccccc1
outcome (CRL-7250): inactive

Oc1ccc(O)cc1
outcome (CRL-7250): inactive

O=S(=O)(c1cccc2cnccc12)N1CCCNCC1
outcome (CRL-7250): inactive

CNC(=O)CN(CCN(CCN(CC(=O)[O-])CC(=O)NC)CC(=O)[O-])CC(=O)[O-].O.[Gd+3]
outcome (CRL-7250): inactive

Clc1ccc(Cn2c(CN3CCCC3)nc3ccccc32)cc1
outcome (CRL-7250): inactive

CCc1cc2cc(OC)c(OC)cc2c(Cc2ccccc2)n1
outcome (CRL-7250): inactive

CCC(=O)O[C@]1(C(=O)CCl)[C@@H](C)C[C@H]2[C@@H]3CCC4=CC(=O)C=C[C@]4(C)[C@@]3(F)[C@@H](O)C[C@@]21C
outcome (CRL-7250): inactive

Cc1cn([C@H]2C[C@H](F)[C@@H](CO)O2)c(=O)[nH]c1=O
outcome (CRL-7250): inactive

CCCCOc1cc(C(=O)OCCN(CC)CC)ccc1N
outcome (CRL-7250): inactive

CC(=O)OCC(=O)[C@@]1(O)CCC2C3CCC4=CC(=O)CC[C@]4(C)C3[C@@H](O)C[C@@]21C (some centres undefined)
outcome (CRL-7250): inactive

Cc1nnc2n1-c1sc(CCc3ccc(CC(C)C)cc3)cc1C(c1ccccc1Cl)=NC2C (centres undefined)
Potency (MCC-26): inactive | Potency (MKL-2): 11900 nM (active)

c1ccc2c(c1)CCc1ccccc1N2
outcome (CRL-7250): inactive

Fc1ccc(C(c2ccc(F)cc2)N2CCNCC2)cc1
outcome (CRL-7250): inactive

c1ccc2c(c1)Sc1ccccc1N2CC1CN2CCC1CC2 (centres undefined)
Potency (MKL-1): 23700 nM (active) | Potency (MKL-2): 11900 nM (active)

CCCCC(=O)O[C@]1(C(=O)CO)CC[C@H]2[C@@H]3CCC4=CC(=O)CC[C@]4(C)[C@H]3[C@@H](O)C[C@@]21C
outcome (CRL-7250): inactive

CCOC(C(=O)OCCN(C)C)(c1ccccc1)c1ccccc1
Potency (MCC-13): inactive | Potency (MCC-26): inactive | Potency (MKL-1): inactive | Potency (MKL-2): inactive

O=C(O)c1cccc(-c2noc(-c3ccccc3F)n2)c1
outcome (CRL-7250): inactive

C1CCN2C[C@@H]3C[C@@H](CN4CCCC[C@@H]34)[C@H]2C1
outcome (CRL-7250): inactive

CCCCN(CCCC)C(C(N)=O)c1ccc(OC)cc1 (centres undefined)
outcome (CRL-7250): inactive

CN1CCC(OC(c2ccccc2)c2ccccc2)CC1
outcome (CRL-7250): inactive

O=C(/C=C/c1ccccc1)NCCO
outcome (CRL-7250): inactive

Cc1cc(C(C)(C)C)c(O)c(C)c1CC1=NCCN1
outcome (CRL-7250): inactive

CC(C)(O)C(Cl)(Cl)Cl
outcome (HACAT): inactive | Potency (MCC-13): inactive | Potency (MCC-26): inactive | Potency (MKL-1): inactive | Potency (MKL-2): inactive | outcome (NIH3T3 [2]): inactive

NS(=O)(=O)c1cc2c(cc1Cl)NCNS2(=O)=O
outcome (CRL-7250): inactive

CC[C@]1(O)CC[C@H]2[C@@H]3CCC4=CCCC[C@@H]4[C@H]3CC[C@@]21C
Potency (MCC-26): inactive | Potency (MKL-1): inactive | Potency (MKL-2): inactive

CC(C)NCC(O)COc1ccc(COCCOC(C)C)cc1 (centres undefined)
outcome (CRL-7250): inactive

CCCCCCCCCCCC[N+](C)(C)CCOc1ccccc1
Potency (MCC-26): 23700 nM (active) | Potency (MKL-1): 2660 nM (active) | Potency (MKL-2): 1060 nM (active)

CC[N+](CC)(CC)CCOC(=O)C(C1CCCC1)C1CCCC1
outcome (CRL-7250): inactive

Cn1cc(C(=O)[C@@H]2CCc3nc[nH]c3C2)c2ccccc21
outcome (CRL-7250): inactive

C[C@@H]1O[C@@H](O[C@@H]2C=C3CC[C@@H]4[C@H](CC[C@]5(C)[C@@H](c6ccc(=O)oc6)CC[C@]45O)[C@@]3(C)CC2)[C@H](O)[C@H](O)[C@H]1O
Potency (MCC-13): 3.3 nM (active) | Potency (MKL-1): 9.4 nM (active) | Potency (MKL-2): 8.4 nM (active)

CO[C@@H]1[C@@H](O[C@@H]2O[C@H](C)[C@@H](O[C@H]3C[C@@](C)(O)[C@@H](O)[C@H](C)O3)[C@H](N(C)C)[C@H]2O)[C@@H](CC=O)C[C@@H](C)[C@@H](O[C@@H]2CC[C@H](N(C)C)[C@@H](C)O2)/C=C/C=C/C[C@@H](C)OC(=O)C[C@H]1OC(C)=O
outcome (CRL-7250): inactive

COC1=C(OC)C(=O)C(CCCCCCCCCCO)=C(C)C1=O
outcome (CRL-7250): inactive

CC#C[C@]1(O)CC[C@H]2[C@@H]3C[C@H](C)C4=CC(=O)CC[C@]4(C)[C@H]3CC[C@@]21C
outcome (HACAT): inactive | Potency (MCC-13): inactive | Potency (MCC-26): inactive | Potency (MKL-1): inactive

Cc1c(C(=O)NN2CCCCC2)nn(-c2ccc(Cl)cc2Cl)c1-c1ccc(Cl)cc1
outcome (CRL-7250): inactive

C[C@@H](C1=C(CCN(C)C)Cc2ccccc21)c1ccccn1
outcome (CRL-7250): inactive

CCC(=O)O[C@]1(C(=O)COC)[C@@H](C)C[C@H]2[C@@H]3CCC4=CC(=O)C=C[C@]4(C)C3(F)[C@@H](O)C[C@@]21C (some centres undefined)
outcome (CRL-7250): inactive

Cc1nnc(C(=O)NC(C)(C)c2nc(C(=O)NCc3ccc(F)cc3)c(O)c(=O)n2C)o1
outcome (CRL-7250): inactive
